SMILES strings stand for the structures. The campaign covered roughly 1,400 compounds. About 30 (2%) were called active. Entries that show only a call come without a potency. Roughly 15% stayed inconclusive and do not appear here. Calls follow the shape of the dose curve; as a rule, active = well fitted inhibition curve with a large enough effect; inconclusive = small, poorly fitted or top-dose-only effect; inactive = flat fitted curve, though single readings scatter. The full list was thinned out, with actives kept by preference.
Potency is read from the fitted curve at half-maximal effect.

This assay can be described thus: Firefly Luciferase Counterscreen for Inhibitors of ATXN expression. The following applies: luminescence; series mostly up to 57.5 µM. The source says: University of Utah School of Medicine, Salt Lake City, Utah
Spinocerebellar ataxia type 2 (SCA2) is a multisystem neurodegenerative disease caused by a dominantly acting mutation leading to expansion of a polyQ domain in the ataxin-2 protein (ATXN2). SCA2 patients develop progressive ataxia and later lose function in other neuronal systems. Prominent parkinsonian signs develop in some patients. Like many neurodegenerative disorders, no symptomatic or disease-modifying treatments are known.
The primary objective of the proposed research is to identify compounds inhibiting ATXN2 expression and to test them for efficacy in SCA2 mouse models. We have developed a cell-based assay paired with an in vivo mouse model using identical luciferase expression constructs. This approach takes advantage of an ATXN2-luciferase transgene, with the luciferase gene flanked by the upstream and downstream portions of the ATXN2 gene. Here we describe a 5-7 dose quantitative high thoroughput screen (qHTS) for compounds lowering ATXN2 expression. We screened the NIH Molecular Libraries Small Molecule Repository (MLSMR) and NCGC's mechanistically annotated (MIPE) and drug repurposing (NPC) collections of compounds for lowering expression of an ATXN2-luciferase reporter in HEK-293 cells. The assay is a multiplexed cell viability assay to ensure target reduction in the absence of cytotoxicity. Secondary qHTS assays included a CMV-luciferase reporter expressed in HEK-293 cells as well as a biochemical assay using recombinant luciferase to detect inhibitors of the reporter enzyme. Compounds that inhibit ATXN2 expression but is not cytotoxic were selected for confirmatory and secondary screens.
PROTOCOL TABLE (as described by Inglese J, Shamu CE and Guy RK. 2007)
SEQUENCE No. (e.g., 1, 2, 3, etc.); […] (e.g., Cells, Incubation, Reagent, etc.); VALUE; DESCRIPTION.
2; Compounds; 23 nL; Kalypsis pintool (Wako USA) equipped with a 1536-well pin head.
3; Enzyme; 1 uL; recombinant firefly luciferase (prepared in 50 mM Tris HCl pH7.5, 10 mM MgCl2, 0.05% BSA, 0.01% Tween20) at final concentration of 10 nM. Wells containing buffer only were used as control (set as 100% inhibition when normalizing data).
4; Incubation; 10 min; room temperature.
5; Detection; Luminescence; Viewlux plate reader (PerkinElmer).
NOTES (numbers refer to Sequence numbers above)
1. Luciferase substrate is added to 1536 well, Greiner white assay plate. Evaporation was prevented by covering assay plates with metal lids containing holes to allow gas diffusion.
2. Compounds were added in a dose response manner with the final concentrations of 57, 11.4, 2.28, 0.46, 0.091, 0.018, 0.0037 uM. Vehicle-only plates, with DMSO being pin-transferred to columns 5-48, were inserted uniformly at the beginning and the end of each library to monitor and record any shifts in assay performance.
3. Recombinant firefly luciferase (10 nM final concentration) is added to the assay plate.
5. End-point luminescence is then measured on the Viewlux (PerkinElmer) imager equipped with a clear emission filter using a 2 sec exposure.
Inglese J, Shamu CE and Guy RK, Reporting data from high throughput screening of small molecule libraries, Nature Chemical Biology, 2007, 3(8): 438-441. doi.org/10.1038/nchembio0807-438.
(In general: The purpose of a counterscreen is to sort out artefacts and off-target activity.)
For the compound `O=C(Nc1nc(-c2ccccn2)cs1)c1ccc(F)c(S(=O)(=O)N2CCOCC2)c1`, the Potency entry is “inactive”.

Take `COc1ccc(C(=O)c2sc(Nc3ccccc3)nc2N)cc1OC`: the Potency entry was “inactive”.

`CCc1ccccc1OCC(=O)Nc1nc(-c2cccnc2)cs1`: the Potency entry was “inactive”.

Take `COc1cccc(/C=N/NC(=O)Cn2nc(C)c([N+](=O)[O-])c2C)c1O`: the Potency entry is “inactive”.

With `CC(C)CC(N)c1csc(Nc2ccc(C(=O)N(C)Cc3ccccc3)cn2)n1` (stereo not given), the Potency result is “inactive”.

In the case of `CC(CCc1ccccc1)NC(=O)c1ccc(C(=O)NC(C)CCc2ccccc2)cc1` (stereo not given), the Potency entry was “inactive”.

As for `COc1ccc(CC2C(=O)NC(C)C(=O)N(C)C3Cc4ccc(cc4)Oc4cc(ccc4O)CC(C(=O)NC(C)C(=O)NC(C)C(=O)N2C)N(C)C3=O)cc1` (stereo not given), the Potency result is “inactive”.

Take `Cc1sc(NC(=O)c2cc(-c3ccc(Cl)cc3)nc3ccccc23)c(C(N)=O)c1C`: the Potency is 25.1 µM (active).

As to `CC(C)c1ccc(S(=O)(=O)c2cc3cc(Br)ccc3oc2=O)cc1`, the Potency result was “inactive”.

As to `O=C(CSc1nnc(-c2ccc(Br)cc2)o1)Nc1cccc(C(=O)O)c1`, the Potency was 3.98 µM (active).

`Cc1cccc(NC(=O)c2cc(-c3ccccn3)nc3ccccc23)c1C`: the Potency entry is “inactive”.

In the case of `Oc1c(C(Nc2cccc(C(F)(F)F)c2)c2ccncc2)ccc2cccnc12` (stereo not given), the Potency result was “inactive”.

Take `O=[N+]([O-])c1c(Nc2ccccn2)cc(Cl)c2nonc12`: the Potency entry is “inactive”.

`COc1cccc(/C=N/NC(=O)c2c(C)nc3ccc(Cl)cn23)c1O`: the Potency entry was “inactive”.

In the case of `CCC(=O)NNC(=S)NC(=O)c1ccc(C)cc1`, the Potency entry was “inactive”.

With `COc1ccc2sc(-c3ccc(SC)cc3)c(-c3ccc(O)cc3)c2c1`, the Potency entry is “inactive”.

With `COc1ccccc1NC(=O)CSc1n[nH]c(-c2ccccn2)n1`, the Potency result is “inactive”.

On to `O=C(Nc1ccccc1C(=O)Nc1nnc(C(F)(F)F)s1)c1ccccc1Cl`, for which the Potency is 22.4 µM (active).

Regarding `CCOC(=O)c1c(C)sc2c1N(C(=O)CN(CC)CC)c1cc(Cl)ccc1S2`, the Potency result was “inactive”.

For the compound `CC[n+]1ccccc1/C=C1\Sc2ccc(C)cc2N1C`, the Potency entry is “inactive”.

Regarding `Cc1cc2oc3cc(NCCC4CCCN4C)ccc3c(=O)c2cc1C` (stereo not given), the Potency is 10 µM (active).

Take `N#Cc1nc(Cc2cccc3ccccc23)oc1NCc1ccc(F)cc1`: the Potency result is “inactive”.

Turning to `Cc1cc(C(=O)N/N=C/c2c(CO)cnc(C)c2O)c2ccccc2n1`, the Potency result is “inactive”.

Turning to `Cc1cc(C(=O)CN2C(=O)c3ccccc3S2(=O)=O)c(C)n1CC1CCCO1` (stereo not given), the Potency was 6.31 µM (active).

For `Cc1ccc(N=Nc2ccc(O)c3ncccc23)cc1`, the Potency entry is “inactive”.

For the compound `COc1ccc(CSCC(=O)N/N=C/c2ccccc2O)cc1`, the Potency result was “inactive”.

`O=C(CN1C(=O)c2ccccc2S1(=O)=O)c1ccc(Cl)cc1Cl`: the Potency is 0.562 µM (active).

On to `NC(Cc1ccccc1)c1csc(Nc2ccc(C(F)(F)F)cn2)n1` (stereo not given), for which the Potency result was “inactive”.

For `COc1ccc(C(=O)NNC(=S)NC(=O)c2ccccc2)cc1`, the Potency result was “inactive”.

In the case of `O=C(NCc1ccccc1)c1ccc(C(=O)N(C2CCCCC2)C2CCCCC2)cc1`, the Potency entry was “inactive”.

Consider `COc1ccc(C(NC(=O)c2cccnc2)c2cc(Cl)c3cccnc3c2O)cc1OC` (stereo not given), for which the Potency entry was “inactive”.

With `CN(C)CCCN(C(=O)c1ccc(S(=O)(=O)N(C)Cc2ccccc2)cc1)c1nc2cc3c(cc2s1)OCO3`, the Potency entry is “inactive”.

As to `CC1(C(=O)NCc2ccccc2Br)CCN1C(=O)Cc1ccc(-c2ccccc2)cc1` (stereo not given), the Potency result is “inactive”.

In the case of `Cc1cc(N/N=C/c2ccccc2[N+](=O)[O-])nc(-n2nc(C)cc2C)n1`, the Potency result is “inactive”.

In the case of `COc1ccc(/C=C2\CN(Cc3ccccc3)C/C(=C\c3ccc(OC)c(O)c3)C2=O)cc1O`, the Potency result is “inactive”.

Regarding `Cc1cccc(OCC(=O)Nc2ccc3c(c2)nc(CCN2CCN(c4ccccn4)CC2)n3C)c1`, the Potency entry is “inactive”.

On to `Cc1c(C(=O)N2c3ccccc3Sc3ccccc32)cccc1[N+](=O)[O-]`, for which the Potency result was “inactive”.

Regarding `Cc1ccc(-c2cn(-c3ccc(OC(F)F)cc3)c3[n+]2CCCCC3)cc1`, the Potency entry was “inactive”.

For the compound `O=C(Nc1nc(-c2ccccn2)cs1)c1ccccc1-n1cnnn1`, the Potency result was “inactive”.

Take `COc1ccc(Cl)cc1C(Nc1cccnc1)c1ccc2cccnc2c1O` (stereo not given): the Potency entry is “inactive”.

`COc1ccccc1-c1cc2nc(-c3ccccc3)cc(N3CCN(C(=O)c4ccco4)CC3)n2n1`: the Potency entry is “inactive”.

As to `CC1=NN(c2nc3ccccc3[nH]2)C(=O)C1Cc1ccccc1` (stereo not given), the Potency is 25.1 µM (active).

In the case of `C(=NN1CCCCCC1)c1ccc2ccccc2n1`, the Potency is 0.1 µM (active).

In the case of `CC1CCCN(c2ncnc3c2cnn3-c2ccc(Cl)cc2)C1` (stereo not given), the Potency was 0.0891 µM (active).

Take `COc1ccccc1/C=C/CN1CCCC(CO)(Cc2cccc(Cl)c2)C1` (stereo not given): the Potency entry was “inactive”.

On to `Cc1ccccc1N=Nc1ccc(O)c2ncccc12`, for which the Potency result was “inactive”.

Take `O=C(CCCOc1ccc(Cl)cc1Cl)N/N=C/c1ccccc1O`: the Potency result is “inactive”.

For the compound `N=c1n(CCN2CCCCC2)c2ccccc2n1CC(O)c1ccc(Cl)c(Cl)c1` (stereo not given), the Potency entry was “inactive”.

In the case of `COc1cccc(CNc2nc(NCc3ccccc3)nc3ccsc23)c1`, the Potency result is “inactive”.

`O=C(CNC(=O)c1ccccc1Br)N/N=C/c1ccccc1O`: the Potency result was “inactive”.

Values taken from PubChem BioAssay AID1745846 (National Center for Advancing Translational Sciences (NCATS), 2022).
